# Screen size: about 13,000 compounds; about 3,200 (25%) showed an effect of 50% or more. The list shows a part of the results.
# System: P. falciparum stage V gametocytes
# Set-up: BacTiter-Glo ATP luminescence viability of purified stage V gametocytes in 384-well plates, per cent inhibition versus DMSO
# Conditions: 48 h, 5 µM; inhibitor
row,Structure (SMILES),% Inhibition [%]
1,CCOC(=O)c1[nH]c(-c2cc(Cl)nc(Cl)c2)nc1NC(=S)NCCCN1CCOCC1 [TCMDC-138898],-1.969
2,Cc1cc(Nc2ccc3ccccc3c2)n2ncnc2n1 [TCMDC-125840],18.77
3,Cc1ccc2nc(/C=C/c3cccc4cc[nH]c34)[nH]c2c1 [TCMDC-138896],83.23
4,COc1ccc(-c2ccc(NC(=O)c3ccc(C#N)cc3)cc2)cc1CN(C)CCN(C)C [TCMDC-132520],27.11
5,CC(=O)N(C)C1CCN(Cc2ccc(-c3cccc(-c4nc5ccc(F)cc5[nH]4)c3)cc2)C1 (centres unmarked) [TCMDC-133885],25.2
6,Cc1cc(N[C@@H](Cc2ccccc2)C(=O)NC2CCCC2)nc(NCc2ccccc2C)n1 [TCMDC-134902],-12.74
7,COc1ccc(C(=C(C)CC(C)C(=O)O)c2ccccc2)cc1 (stereo not drawn) [TCMDC-131745],-8.546
8,CCCCN(CCCC)C(=NC(=N)NCc1ccc(Cl)c(Cl)c1)NCCCCCCNC(=NC(=N)NCc1ccc(Cl)c(Cl)c1)N(CCCC)CCCC [TCMDC-131821],116.7
9,CCCC(=O)Nc1ccc(OCCCCN(CC(C)(C)C)c2ccc(C#N)c(C(F)(F)F)c2)cc1 [TCMDC-132784],-2.311
10,COc1ccc2c(C)cc(NCCCN(C)C)nc2c1 [TCMDC-124046],8.685
11,OCC1CCN(Cc2ccc(-c3ccc(-c4nc5ccc(F)cc5[nH]4)s3)cc2)CC1 [TCMDC-133127],-4.488
12,O=C(c1cnn(-c2ccccc2)c1C(F)(F)F)N1CCN(c2ccnc3cc(Cl)ccc23)CC1 [TCMDC-123790],-13.06
13,N#Cc1ccc(CN2CCCN(c3ccc(NC(=O)c4ccc(F)cc4)cc3)CC2)cc1 [TCMDC-134984],-24.83
14,Cc1noc(-c2ccc(O)cc2O)c1-c1ccc2c(c1)OCCCO2 [TCMDC-124197],16
15,O=C(NCCc1ccc(F)cc1)c1ccc(N2CCN(c3ccncc3)CC2)nc1 [TCMDC-134585],1.059
16,CC(C)C(=O)NC(NC(=S)Nc1ccc(Br)cc1)C(Cl)(Cl)Cl (centres unmarked) [TCMDC-124131],29.56
17,CCc1cn2c3c(cc(C(=O)N[C@@H](Cc4ccccc4)[C@H](O)CNCc4ccc(C)cc4)cc13)N(C)S(=O)(=O)CC2 [TCMDC-135924],11.35
18,O=c1cc(NCC2(CNCc3cn(Cc4ccccc4)c4ccccc34)CCCCC2)[nH]c2ccccc12 [TCMDC-140540],-59.9
19,CCN(C)C(=O)n1ncc2c3c(N)nc(N)nc3ccc21 [TCMDC-137828],19.76
20,CN(C)c1ccc(CN2CCC(NC(=O)c3ccc(-c4cccc(C(F)(F)F)c4)s3)CC2)cc1 [TCMDC-134325],-44.98
21,NS(=O)(=O)c1ccc(CNC(=O)c2cnc3c(O)cccc3c2Nc2cccc(NC(=O)c3ccc(Cl)c(Cl)c3)c2)cc1.O=C(O)C(F)(F)F [TCMDC-139608],34.02
22,CC(C)CN(c1nc(C(=O)NNC(=O)[C@H](CC2CC2)NC(=O)c2cc3cc(OCCN4CCCCC4)ccc3o2)cs1)C1CC1 [TCMDC-139232],55.6

row,Structure (SMILES),% Inhibition [%]
1,CCN(CCCN1CCCCC1)c1cc(C)nc(Nc2ccc(Cl)cc2)n1 [TCMDC-137488],-3.889
2,Clc1ccc(-c2ccc(C=NNc3nc(Nc4ccccc4)nc(Nc4ccccc4)n3)o2)cc1Cl [TCMDC-124152],3.438
3,O=c1cc(NCCCNCc2cccc3c2OC(F)(F)O3)[nH]c2ccccc12 [TCMDC-139425],-37.26
4,CCC[C@@H]([C@@H](CC1CCCCC1)C(=O)N[C@@H](CCCCNS(C)(=O)=O)C(=O)Nc1nccs1)N(O)C=O [TCMDC-138143],41.43
5,O=C(Nc1cccc(F)c1)N1CCC(NS(=O)(=O)c2ccc(Br)cc2)CC1 [TCMDC-139438],2.418
6,Oc1ccccc1CN1CCC2(CCCN(Cc3ccccc3F)C2)C1 (centres unmarked) [TCMDC-124620],28.07
7,CC(C)CCN1CCCN(Cc2ccc(C(=O)Nc3ccc(F)c(F)c3)cc2)CC1 [TCMDC-136391],89.43
8,CCCc1ccc(NC(=O)c2cccc(CN3CCCN(Cc4cccc(C#N)c4)CC3)c2)cc1 [TCMDC-135977],-19.91
9,Cc1ccccc1OCC(O)CN1CCC(C2CCN(CC(O)COc3ccccc3C)CC2)CC1 (centres unmarked) [TCMDC-131841],97.67
10,COC(=O)CCCCOc1cc(Cc2cnc(N)nc2N)cc(OC)c1OC [TCMDC-138041],1.908
11,CCn1c(-c2nonc2N)nc2c(-c3cccc(Cl)c3)ncc(OCCCNCCc3cnc[nH]3)c21 [TCMDC-135919],106.8
12,O=C1Nc2cccc3c2C1(CCCCN1CCC(c2c(-c4ccccc4)[nH]c4ccccc24)CC1)CCC3 (centres unmarked) [TCMDC-140655],54.78
13,Cc1ccc(C(=O)Nc2cc(C(F)(F)F)cc(C(F)(F)F)c2)cc1[N+](=O)[O-] [TCMDC-125645],-10.1
14,Cc1cc(NC(=O)c2cccs2)ccc1OC1CCN(Cc2ccccc2)CC1 [TCMDC-133988],37.37
15,CN(C)c1ccc(-c2csc(C(=O)NCC3CCN(CCC(C)(C)C)C3)c2)cc1 (centres unmarked) [TCMDC-134427],60.6
16,CCn1cc(C=C2Oc3c(ccc(O)c3CN3CCCCC3C)C2=O)c2ccccc21 (centres unmarked) [TCMDC-124886],27.57
17,COc1ccc(CON2C(N)=NC(N)=NC2(C)C)cc1OC [TCMDC-131587],8.467
18,N#CC1(c2ccccc2)CCN(c2nc(NCCCN3CCCC3=O)nc(N3CCCC4CCCCC43)n2)CC1 (centres unmarked) [TCMDC-139927],-17.2
19,CCOC(=O)c1c(C)n(C2CCCCCC2)c2cc(Br)c(O)cc12 [TCMDC-124588],-95.43
20,CCN(CC)CCCCNc1cc(-c2[nH]c(-c3c(Cl)cccc3Cl)nc2-c2ccc3cc(OC)ccc3c2)ccn1 [TCMDC-141249],85.02
21,O=S(=O)(c1cccc(C(F)(F)F)c1)N1CCC(CO)(Cc2cccc(C(F)(F)F)c2)CC1 [TCMDC-124606],41.83
22,COc1cccc2cc(C(=O)N[C@@H](CC(C)C)C(=O)NC3CC[C@@H](C)N(C(=O)Nc4ccncc4)CC3=O)oc12 (some centres unmarked) [TCMDC-134320],-6.979

# — PMC4552634, “A New Set of Chemical Starting Points with Plasmodium falciparum Transmission-Blocking Potential for Antimalarial Drug Discovery” (PLoS ONE, 2015)
